Most compounds without a hit are left out; they make up all but 2.2% or so of the library.
KLF5 inhibitor – KLF5 expression inhibitors, primary screen, DLD-1 cells, luminescence; 290,000 compounds, 0.23% hits; AID 1700, 2009; DLD-1 KLF5 promoter-luciferase reporter; inhibition, % at 5 µM;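 active means inhibition above a per-plate limit of that plate's mean compound inhibition plus 3 SD, cut at about 60% in these data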;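 further: 0% = DMSO wells and 100% = LY294002 at 200 µM; higher means less KLF5 promoter-driven luciferase light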
BaF3 tox – parental Ba/F3 cell viability inhibition, counter-screen for JAK2V617F inhibitor project, murine pro-B, CellTiter-Glo luminescence; CellTiter-Glo ATP luminescence; inhibition, % at 5.6 µM; 220,000 compounds, 1.1% hits; AID 1486, 2009;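 active means inhibition above a per-campaign cutoff, the mean inhibition of all tested compounds plus 3 SD, cut at about 27% in these data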;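 further: 0% = DMSO wells and 100% = JAK Inhibitor I control wells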
Ba/F3 V617F tox – reduced viability of JAK2V617F-dependent Ba/F3 cells, primary screen, JAK2V617F inhibitor project, cell-based, Ba/F3 EpoR-JAK2V617F, luminescence; ATP luminescence; inhibition, % at 5.6 µM; 220,000 compounds, 1.1% hits;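 active means inhibition above the campaign mean plus 3 SD over all tested compounds, cut at about 24% in these data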;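 further: cytokine-independent growth of Ba/F3 cells driven by EpoR plus mutant JAK2; 0% = DMSO-treated cells and 100% = JAK inhibitor I control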
aSyn UTR inh – MLPCN primary screen, SNCA 5' untranslated region; 300,000 compounds, 0.82% hits; inhibition, % (tested at 7.5 µM); alpha-synuclein 5'UTR reporter, inhibitor activity; in the data active means inhibition above about 60%;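 further: H4 neuroglioblastoma cells stably carrying SNCA 5'UTR luciferase fusion; 0% = DMSO wells and 100% = positive control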
APP transl inh – inhibitors of APP translation via 5'UTR reporter, primary screen, APP 5'UTR luciferase, SH-SY5Y cells; SH-SY5Y APP 5'UTR-luciferase reporter, luminescence; AID 1285, 2008; 190,000 compounds, 0.82% hits; inhibition, % at 2 µM;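 active means inhibition above a set limit, derived from the sample mean plus 3 SD, cut at about 45% in these data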
IEC-6 tox – cytotoxicity in IEC-6 intestinal epithelial cells, primary screen, cytotoxicity control for KLF5 inhibitor project, cell-based, luminescence | IEC-6 cytotoxicity, luminescence viability | inhibition, % at 5 µM | 290,000 compounds, 0.78% hits;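 further: 0% = plate median of test compound wells and 100% = cytotoxic reference compound wells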
IEC-6 tox confirm – cytotoxic compounds in IEC-6 epithelial cells, confirmation, cytotoxicity control, cell-based, luminescence. shares compounds with IEC-6 tox. 1,900 compounds, 63% hits. IEC-6 rat intestinal epithelial viability. inhibition, % at 5 µM. AID 1907, 2009;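 further: 0% = vehicle and 100% = reference cytotoxic drug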
* = called active by the depositor; i = inactive; · = not tested or not shown. Unless noted, no stated cut-off is given here; in the data, active means inhibition above about 22%; inactive means the rest.

SMILES	KLF5 inhibitor	BaF3 tox	Ba/F3 V617F tox	aSyn UTR inh	APP transl inh	IEC-6 tox	IEC-6 tox confirm
S=C(Nc1ccccc1)Nc1nc2ccccc2n1CCOc1ccc(Cl)cc1	-13	3	-3	-19	5	6	·
COc1ccc(C2C(C(=O)Nc3cc(OC)c(OC)c(OC)c3)c3ccccc3C(=O)N2C)cc1 (stereo not given)	39	61*	41*	98*	69*	59*	60*
COc1ccccc1C1CC(=O)Nc2cc(C)c(C)cc21 (stereo not given)	-11	·	·	63*	·	36*	6
COCCOC(=O)c1[nH]c2c(c1C)C(=O)CC(c1ccccc1)C2 (stereo not given)	45	75*	74*	78*	92*	84*	56*
CCOc1ccc(NC(C)=O)cc1	3	·	·	-19	·	-7	·
O=C(Nc1ccncc1)C1CCCN(S(=O)(=O)c2cccc3cccnc23)C1 (stereo not given)	47	70*	85*	27	76*	56*	46*
CC(C)(C)c1ccc(S(=O)(=O)NCC(=O)N2CCN(Cc3ccccc3)CC2)cc1	-5	·	·	21	·	-8	·
CCCn1c(SCC(=O)Nc2ccccc2OC)nnc1-c1ccco1	39	·	·	2	·	35*	16
CC(=O)c1ccc(C(=O)N2CCCC(N3CCN(c4ccc(F)cc4)CC3)C2)s1 (stereo not given)	-15	·	·	22	·	-2	·
COc1ccc(NC(=O)c2ccc([N+](=O)[O-])o2)cc1	-20	·	·	-320	·	44*	1
CCN1/C(=C/c2ccc3ccccc3[n+]2CCCS(=O)(=O)[O-])C=Cc2cc(C)ccc21	-9	·	·	35	·	6	·
CN(C)S(=O)(=O)c1ccc(C(=O)Nc2nnc(-c3cccs3)o2)cc1	7	0	4	13	-3	15	·
Cc1ccc(OCC(O)CNC2CCCC2)c(C)c1 (stereo not given)	-50	·	·	3	·	1	·
NS(=O)(=O)c1ccc(CCNC(=O)c2ccccc2-c2ccccc2)cc1	-4	·	·	2	·	-1	·
O=C(Nc1ccc(N2CCN(C(=O)c3cccs3)CC2)cc1)c1ccc([N+](=O)[O-])o1	47	·	·	106*	·	101*	96*
N#Cc1nccnc1S(=O)(=O)c1cccs1	-10	35*	92*	-48	·	40*	82*
Cc1ccc(NC(=O)CSc2nnc3ccc(-c4ccncc4)nn23)cc1	·	·	·	10	·	·	·
CCOC(=O)c1ccccc1NC(=O)Cn1c(-c2nonc2N)nc2ccccc21	45	75*	79*	73*	94*	77*	52*
COc1ccc(C(O)(C(C)C)C(CN2CCOCC2)c2ccc(Cl)cc2)cc1 (stereo not given)	-14	·	·	-13	·	-3	·
Cc1cc(C)c2c(=O)[nH]c(SCC(=O)N3CCOCC3)nc2n1	-45	1	-2	-4	24	-2	·
CCn1nc(C)cc1-c1nnc(Sc2ncc([N+](=O)[O-])s2)n1C	12	·	·	-14	·	102*	26*
Cc1ccc(C(=O)Nc2ncc(Cc3ccccc3)s2)o1	-36	79*	81*	-18	-205	51*	40*
Cc1ccc(Nc2nc(N)nc(CCl)n2)c(C)c1	-15	30*	99*	-45	·	100*	5
Cc1ccc(Nc2nc(=O)c3cccnc3s2)c(Br)c1	15	48*	51*	42	·	65*	42*
CCOC(=O)CNC(=O)C1c2ccccc2Oc2ccccc21	-26	·	·	-8	·	-1	·
SMILES	KLF5 inhibitor	BaF3 tox	Ba/F3 V617F tox	aSyn UTR inh	APP transl inh	IEC-6 tox	IEC-6 tox confirm
O=C(CCCc1nc(-c2ccc(Cl)cc2)no1)NC1CCCC1	-5	·	·	16	·	9	·
COc1ccc(C2c3cc(OC)c(OC)cc3CCN2S(C)(=O)=O)cc1OC (stereo not given)	2	58*	75*	22	15	36*	10
O=C(O)c1ccc(N/N=C/c2cccc(C(F)(F)F)c2)cc1	-138	·	·	-99	·	32*	37*
O=C(NCc1ccc(Cl)cc1)N1CCc2ccccc2C1	7	·	·	2	·	1	·
O=C(CN1C(=O)CSc2ccc(S(=O)(=O)N3CCOCC3)cc21)NCc1ccc(Cl)cc1	-13	·	·	15	·	2	·
O=C(NC1CCN(Cc2ccccc2)CC1)c1cccc(S(=O)(=O)Nc2ccc(Br)cc2)c1	·	·	·	4	·	·	·
CN1CCC(NCCC(c2ccc(F)cc2)c2ccc(Cl)cc2)CC1 (stereo not given)	-30	·	·	22	·	49*	100*
O=C(C1CCCO1)N1CCN(C(=S)Nc2ccccc2)CC1 (stereo not given)	-8	1	-6	29	8	8	·
COCCn1c(=S)[nH]c2cc(C(=O)N3CCN(c4ccccc4OC)CC3)ccc2c1=O	-5	2	-1	·	8	7	·
CCOc1ccc(N(C)S(=O)(=O)c2ccc(-c3cc(C)no3)s2)cc1	39	·	·	-59	·	57*	38*
CCN(CC)CCNC(=O)c1ccc(NC(=O)Cc2cccc3ccccc23)cc1	-18	·	·	21	·	2	·
O=C(NCc1ccc2c(c1)OCO2)c1nc(S(=O)(=O)Cc2ccccc2F)ncc1Cl	11	·	·	42	·	35*	12
Cc1c(OCC(=O)NCC(O)c2ccccc2)ccc2c3c(c(=O)oc12)CCCC3 (stereo not given)	-5	·	·	12	·	2	·
CCOC(=O)C1CCN(S(=O)(=O)c2cn(C)c(C)n2)CC1	-26	·	·	17	·	-7	·
O=C1c2ccccc2C(=O)N1c1cccc2cccnc12	-23	10	3	10	-10	44*	9
CCN(CC(=O)NCc1ccc(F)cc1)C(=O)/C=C/c1ccc(OC)c(S(=O)(=O)NC(C)C)c1	48	·	·	63*	·	73*	50*
CCN(CC(=O)NCC(=O)Nc1ccc(Br)cc1C)Cc1ccccc1	·	·	·	-49	·	·	·
CC(C)=CCC/C(C)=C/CC(C)(C)CNCCN1CCNCC1	-8	10	7	-64	4	5	·
CCN(c1ccccc1)S(=O)(=O)c1ccc(Oc2ccc(-n3ccnc3)cc2)nc1	-7	20	11	103*	2	30*	29*
CCOCCCn1c(SCC(=O)Nc2ccc(OC)cc2)nc2ccccc2c1=O	2	·	·	1	·	10	·
